Assay results from PubChem BioAssay (NCATS).
Records with an inconclusive call do not appear. Entries that show only a call come without a potency. Values without a mark were called inactive. Active and inactive are the calls of the source. Calls follow the shape of the dose curve; as a rule, active = well fitted inhibition curve with a large enough effect; inconclusive = small, poorly fitted or top-dose-only effect; inactive = flat fitted curve, though single readings scatter.

Experiments:
[1] = qHTS profiling for inhibitors of Plasmodium falciparum proliferation (AID 504749); as to all read-outs here: nearly all actives have a fitted effect of over 60% in size; details: P. falciparum in erythrocytes, SYBR Green DNA, 72 h; for activity, negative = inhibition: at 28.7 µM (top of the series)
Procedure, shortened: (§1)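 P. falciparum-infected erythrocytes (0.3% parasitemia, 2.5% hematocrit) incubated with compound 72 h at 37 C, 5% CO2. Parasite DNA detected by SYBR Green after lysis, overnight at room temperature; normalised to 0.29 uM artemisinin and DMSO.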

3D7 = assay: as above; details: P. falciparum in erythrocytes, SYBR Green DNA, 72 h; series mostly up to 28.7 µM
Procedure, shortened: as §1

7G8 = assay: as above; details: P. falciparum in erythrocytes, SYBR Green DNA, 72 h; series mostly up to 28.7 µM
Procedure, shortened: as §1

ATS189 = assay: as above; details: P. falciparum in erythrocytes, SYBR Green DNA, 72 h; series mostly up to 28.7 µM
Procedure, shortened: as §1

C2A = assay: as above; details: P. falciparum in erythrocytes, SYBR Green DNA, 72 h; series mostly up to 28.7 µM
Procedure, shortened: as §1

CP185 = assay: as above; details: P. falciparum in erythrocytes, SYBR Green DNA, 72 h; series mostly up to 28.7 µM
Procedure, shortened: as §1

AA1029 = assay: as above; details: P. falciparum in erythrocytes, SYBR Green DNA, 72 h; series mostly up to 28.7 µM
Procedure, shortened: as §1

AS120 = assay: as above; details: P. falciparum in erythrocytes, SYBR Green DNA, 72 h; series mostly up to 28.7 µM
Procedure, shortened: as §1

ATS95 = assay: as above; details: P. falciparum in erythrocytes, SYBR Green DNA, 72 h; series mostly up to 28.7 µM
Procedure, shortened: as §1
Potency is read from the fitted curve at half-maximal effect.

SMILES | activity, negative = inhibition ([1]; parasite line A) [%] | activity, negative = inhibition ([1]; parasite line B) [%] | Potency (3D7) | Potency (7G8) | Potency (ATS189) | Potency (C2A) | Potency (CP185) | Potency (AA1029) | Potency (AS120) | Potency (ATS95) | Potency ([1]; parasite line A) | Potency ([1]; parasite line B)
CN(c1nccc(=O)[nH]1)C1CCN(c2nc3ccccc3n2Cc2ccc(F)cc2)CC1 | -22.1 | -10.5 | inactive | 11.2 µM (active) | inactive | inactive | inactive | – | – | – | – | –
CNC[C@H](O)c1ccc(O)c(O)c1 | -8.23 | 3.15 | – | inactive | inactive | inactive | inactive | inactive | inactive | inactive | – | –
CC1(C)NC(=O)N(c2ccc([N+](=O)[O-])c(C(F)(F)F)c2)C1=O | -1.6 | 7.49 | inactive | inactive | inactive | inactive | inactive | inactive | inactive | inactive | – | –
CC(S)C(=O)NCC(=O)O (stereo unspecified) | 5.37 | 13.7 | inactive | – | inactive | inactive | inactive | inactive | inactive | inactive | – | –
COC(=O)C1=C(C)NC(C)=C(C(=O)OCCCN2CCC(c3ccccc3)(c3ccccc3)CC2)C1c1cccc([N+](=O)[O-])c1 (stereo unspecified) | – | – | 2.82 µM (active) | 2 µM (active) | 4.47 µM (active) | 3.98 µM (active) | 7.08 µM (active) | 4.47 µM (active) | 2.82 µM (active) | 5.01 µM (active) | 4.47 µM (active) | 6.31 µM (active)
Nc1nc(Cl)nc2c1ncn2[C@H]1C[C@H](O)[C@@H](CO)O1 | -3.94 | 14.5 | inactive | inactive | inactive | inactive | inactive | inactive | inactive | inactive | – | –
COc1ccc(C2(C#N)CCC(C(=O)O)CC2)cc1OC1CCCC1 (stereo unspecified) | 10.1 | -9.11 | inactive | inactive | inactive | inactive | inactive | inactive | inactive | inactive | – | –
CCCCCCCCOc1ccccc1C(=O)Nc1ccc(C(=O)OCC[N+](C)(CC)CC)cc1 | – | – | 10 µM (active) | 12.6 µM (active) | – | 12.6 µM (active) | 8.91 µM (active) | 10 µM (active) | – | 7.94 µM (active) | 12.6 µM (active) | 10 µM (active)
Cc1cc(C2CCCCC2)n(O)c(=O)c1 | – | – | – | 3.16 µM (active) | – | – | – | – | 3.55 µM (active) | – | – | 3.55 µM (active)
CCN(CCO)CCCC(C)Nc1ccnc2cc(Cl)ccc12 (stereo unspecified) | – | – | 0.562 µM (active) | – | inactive | inactive | inactive | inactive | inactive | inactive | 0.708 µM (active) | 1 µM (active)
Cc1ccc(C)c(OCCCC(C)(C)C(=O)O)c1 | 19.7 | 9.1 | inactive | inactive | inactive | inactive | inactive | inactive | inactive | inactive | – | –
Clc1ccc(C(Cn2ccnc2)OCc2ccsc2Cl)c(Cl)c1 (stereo unspecified) | – | – | 2.51 µM (active) | 0.447 µM (active) | 6.31 µM (active) | – | 7.94 µM (active) | 7.94 µM (active) | 1.12 µM (active) | 7.08 µM (active) | 2.82 µM (active) | 2.82 µM (active)
CCc1nc(N)nc(N)c1-c1ccc(Cl)cc1 | – | – | 0.0794 µM (active) | 10 µM (active) | inactive | inactive | inactive | inactive | – | inactive | 0.0501 µM (active) | 3.16 µM (active)
CCC(C)(Oc1ccc(C2(c3ccc(OC(C)(CC)C(=O)O)cc3)CCCCC2)cc1)C(=O)O (stereo unspecified) | 2.31 | -9.49 | inactive | inactive | inactive | inactive | inactive | inactive | inactive | inactive | – | –
O=C1CCc2ccc(OCCCCN3CCN(c4cccc(Cl)c4Cl)CC3)cc2N1 | – | – | – | 12.6 µM (active) | – | – | – | – | – | – | – | –
COC1=C(OC)C(=O)C(CCCCCCCCCCO)=C(C)C1=O | -28.8 | -11.7 | – | – | inactive | inactive | inactive | inactive | inactive | inactive | – | –
Cn1c(NCCN(CCO)CCCc2ccc([N+](=O)[O-])cc2)cc(=O)n(C)c1=O | 6.79 | 16.9 | inactive | – | inactive | inactive | inactive | inactive | inactive | inactive | – | –
Cc1c(C(=O)NN2CCCCC2)nn(-c2ccc(Cl)cc2Cl)c1-c1ccc(Cl)cc1 | – | – | – | 12.6 µM (active) | – | – | – | – | 12.6 µM (active) | – | – | 11.2 µM (active)
Cc1ccc(NC(=O)c2ccc(CN3CCN(C)CC3)cc2)cc1Nc1nccc(-c2cccnc2)n1 | – | – | – | 7.94 µM (active) | 12.6 µM (active) | 11.2 µM (active) | – | 11.2 µM (active) | 8.91 µM (active) | 10 µM (active) | – | 11.2 µM (active)
